# The list is not random: actives were taken first. Their share in the collection is about 2.5%.
# MEKK2 WT-MEK5 – modulators of MEK5 binding to wildtype MEKK2, primary screen, biochemical, multiplex bead flow cytometry, Alexa488-MEK5; Mitogen-activated protein kinase kinase kinase 2 (Homo sapiens), Q9Y2U5; Alexa488-MEK5 binding to MEKK2 WT; actives lie on both sides; binding response (% of control), % at 10 µM; 1.1% of 290,000 active; AID 1531, 2009; in the data active means binding response below about 67% or above about 130%
# GRK2 inh – compounds blocking aptamer binding on GRK2 – biochemical, human GRK2, bead flow cytometry, HTS, primary screen; FAM-aptamer displacement from GRK2; AID 488847, 2010; 0.59% of 330,000 active; inhibition of aptamer binding, % at 10 µM; Beta-adrenergic receptor kinase 1 (Homo sapiens), P25098;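 active means inhibition of aptamer binding above 40%, roughly 3 SD of noise, on plates passing a quality check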;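 further: median bead fluorescence of bound FAM aptamer so fluorescent compounds give negative values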
# MEKK3 PB1 HTS – modulators of MEKK3-MEK5 PB1 binding, primary screen, biochemical, wildtype MEKK3, multiplex bead flow cytometry, Alexa488-MEK5. Mitogen-activated protein kinase kinase kinase 3 (Homo sapiens), Q99759. bead-based flow cytometry, Alexa488-MEK5 binding to MEKK3; actives lie on both sides; 0 = blocked by unlabeled MEK5, 100 = vehicle. binding response (% of control), % at 10 µM. 1.4% of 290,000 active;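 active means binding response more than 3 SD above or below the average of its plate-row segment, actives on both sides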;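 further: Alexa488 bead fluorescence after subtracting the streptavidin-only scavenger bead signal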
# Target sequence (Q99759 whole entry, looked up): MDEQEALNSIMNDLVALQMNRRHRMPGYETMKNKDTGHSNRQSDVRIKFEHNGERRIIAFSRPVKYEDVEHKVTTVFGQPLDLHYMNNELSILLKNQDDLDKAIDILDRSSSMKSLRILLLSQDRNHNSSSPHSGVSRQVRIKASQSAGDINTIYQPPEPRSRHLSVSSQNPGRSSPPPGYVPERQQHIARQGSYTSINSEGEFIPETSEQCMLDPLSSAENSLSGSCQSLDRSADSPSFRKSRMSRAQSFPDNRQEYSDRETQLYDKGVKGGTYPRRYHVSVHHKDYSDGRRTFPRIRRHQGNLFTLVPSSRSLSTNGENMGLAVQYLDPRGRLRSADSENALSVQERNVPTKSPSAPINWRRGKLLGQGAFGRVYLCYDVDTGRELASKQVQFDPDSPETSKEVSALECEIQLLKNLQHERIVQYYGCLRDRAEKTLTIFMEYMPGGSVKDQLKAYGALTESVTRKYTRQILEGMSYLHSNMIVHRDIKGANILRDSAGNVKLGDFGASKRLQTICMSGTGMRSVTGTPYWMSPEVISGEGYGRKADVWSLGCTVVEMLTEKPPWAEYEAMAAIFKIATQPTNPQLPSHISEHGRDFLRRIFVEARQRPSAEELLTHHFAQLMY
# MEKK2 mut-MEK5 – MEK5 binding signal on mutant MEKK2 PB1, primary screen, biochemical, multiplex bead flow cytometry, Alexa488-MEK5; Alexa488-MEK5 binding to MEKK2 mutant; percent response, % at 10 µM; 0.35% of 290,000 active; in the data active means percent response above about 24%, passing the limit was not always enough
# MEKK2wt confirm – modulators of MEK5 binding to wildtype MEKK2, confirmation, biochemical, single concentration, multiplex bead flow cytometry | shares compounds with MEKK3 PB1 HTS | 2.4% of 5,900 active | Alexa488-MEK5 binding to MEKK2 WT; actives lie on both sides | AID 1892, 2009 | binding response (% of control), % at 10 µM; in the data active means binding response below about 16% or above about 210%; inactive means in between
# MEKK2mut confirm – mutant MEKK2 PB1-MEK5 binding signal retest – biochemical, single concentration, multiplex bead flow cytometry, confirmation; Alexa488-MEK5 binding to MEKK2 mutant; percent response, % at 10 µM; shares compounds with MEKK3 PB1 HTS; 2% of 5,900 active; AID 1893, 2009; in the data active means percent response mostly above about 71%, no sharp cut-off; inactive means mostly below about 38%;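 further: higher means compound restores mutant binding toward wildtype level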
# MEKK3 confirm – MEKK3 wild-type PB1 binding to MEK5, inhibitors, confirmation, biochemical, bead multiplex flow cytometry, single concentration, wildtype. binding response (% of control), % at 10 µM. AID 1894, 2009. shares compounds with MEKK3 PB1 HTS. 1.8% of 5,900 active. Alexa488-MEK5 binding to MEKK3; stronger effect = lower value;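 active means binding response below 72% of control, or above a set upper limit, though filed actives all read lower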;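 further: 100% = DMSO only wells and 0% = binding blocked by excess unlabeled MEK5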
# * = called active by the depositor; · = not tested or not shown; [ ] = another dose, or the depositor's remark.
SMILES,MEKK2 WT-MEK5,GRK2 inh,MEKK3 PB1 HTS,MEKK2 mut-MEK5,MEKK2wt confirm,MEKK2mut confirm,MEKK3 confirm
C#CCOCCOCCOCCNc1nc(N2CCN(C(=O)[C@H](CCCCN)n3cc([C@@H](N)C(C)CC)nn3)CC2)nc(N2CCN(C(=O)[C@H](Cc3cc4ccccc4[nH]3)n3cc([C@@H](N)CC(C)C)nn3)CC2)n1 (stereo partly drawn),237*,0,111,93*,137,21,102
Cc1cccc(CC(=O)NCCn2c(C)cc3ccccc32)c1,63*[inhibitor],1,79*[inhibitor],0,105,-1,100
Cc1ccc(O)c(C(=O)c2cnc3c(c2)CN(C)C(=O)N3)c1,99,0,97,-1,·,·,·
CC(C)(c1ccccc1)c1ccc(OCC(O)CNC2CCN(Cc3ccccc3)CC2)cc1 (stereo not drawn),252*,0,98,62*,179,32,107
O=C1CC(C(=O)O)S/C(=N\NC(=O)c2ccc(F)cc2)N1 (stereo not drawn),107,0,109,-1,·,·,·
COc1ccc(NC(=O)CCC(=O)OCC(=O)c2ccc(Oc3ccc([N+](=O)[O-])cc3)cc2)cc1,105,0,113,1,·,·,·
COc1ccc2[nH]c(=O)c(CN(CCCN(C)C)C(=O)Nc3ccccc3)cc2c1,108,0,106,6,·,·,·
COc1ccc(C(=O)N2N=C(c3ccccc3)CC2(O)C(F)(F)F)cc1 (stereo not drawn),96,·,102,2,·,·,·
COc1ccc(C2c3ccc(O)cc3Oc3ncn4nc(-c5ccccn5)nc4c32)cc1OC (stereo not drawn),93,1,95,-1,·,·,·
CN(C)C(C)(C)/C=C/C(O)(c1ccccc1)c1ccccc1,98,0,100,8,·,·,·
Cc1ccccc1OCC(=O)OC(C)CN1CCN(C)CC1 (stereo not drawn),73,5,69*[inhibitor],-37,111,10,107
CNC(=O)NC(=O)COc1ccc2oc3c(c2c1)CCCC3,95,3,97,-1,·,·,·
CCc1ccc(OCC(=O)N/N=C(\C)c2ccc3c(c2)OCCO3)cc1,102,1,131*,0,104,-1,103
O=c1c2ccccc2c(=O)n(-c2ccccc2)n1CCCCBr,·,1,·,·,·,·,·
Cc1ccc(S(=O)(=O)N2CCCCC2)cc1NC(=O)CCN1C(=O)C2CC=CCC2C1=O (stereo not drawn),·,0,·,·,·,·,·
Cc1ccc(S(=O)(=O)N2CCN(C(=O)/C=C/c3ccco3)CC2)cc1,113,20,97,8,·,·,·
Cc1ccc(S(=O)(=O)CC#CCOC(=O)c2ccc([N+](=O)[O-])cc2)cc1,98,0,98,-8,·,·,·
CN1CCN(c2ccc(Cl)cc2NC(=O)/C=C/c2ccc(F)cc2)CC1,195*,0,108,51*,185,60,109
CCC(C(=O)NC(C)(C)C)N(Cc1cccs1)C(=O)CNS(=O)(=O)c1ccccc1 (stereo not drawn),118,0,132*,29,97,-8,100
COc1cc(NC2c3ccccc3C(=O)N2Cc2ccccc2Cl)cc(OC)c1 (stereo not drawn),116,2,135*,29,97,-1,96
COc1cc(Cl)c(C)cc1NC(=O)c1ccc(S(C)(=O)=O)cc1,63,1,45*[inhibitor],-25,94,-6,96
CCN1CCN(Cc2ccc(NC(=O)c3ccc(C)c(/C=C/c4cnc(Nc5cc(N6CCNCC6)nc(C)n5)cn4)c3)cc2C(F)(F)F)CC1,401*,0,114,205*,280*,169*,118
O=C(O)c1nn(-c2ccccc2)ccc1=O,102,0,100,2,·,·,·
COc1ccc(C(N)CCc2ccco2)cc1 (stereo not drawn),132,0,113,27*,119,15,98
COc1cccc(CNC(=O)c2cc(S(=O)(=O)N3CCCC3)cn2C)c1,99,1,98,1,·,·,·
SMILES,MEKK2 WT-MEK5,GRK2 inh,MEKK3 PB1 HTS,MEKK2 mut-MEK5,MEKK2wt confirm,MEKK2mut confirm,MEKK3 confirm
CC1CCCCN1C(=O)c1ccc(C(=O)N2CCCCC2C)cc1 (stereo not drawn),106,0,104,6,·,·,·
CCc1ccccc1NC(=S)N=Nc1c(O)n(C)c2ccc(S(=O)(=O)N3CCOCC3)cc12,90,3,93,-2,·,·,·
O=C(Nc1ccccc1-c1ccccc1)NC1CCN(C(=O)N2CCOCC2)CC1,120,4,122*,4,107,10,102
CC(CN1CCOCC1)C(=O)O (stereo not drawn),127,0,126*,11,97,-2,101
Cc1ccc(-c2csc(NC(=O)C[n+]3cc(-c4ccccc4)n4c3CCC4)n2)cc1,167*,0,96,36,159,29,106
O=C(c1ccc(F)cc1F)N1CCCC(c2nc(-c3cccs3)no2)C1 (stereo not drawn),97,1,99,-6,·,·,·
CC(=O)c1cccc(N/C=C\C(=O)c2ccc(C)cc2)c1,105,0,135*,0,105,8,108
Nc1ccccc1C(=O)NCCN1CCNC1=O,107,0,104,5,·,·,·
Cc1ccccc1Nc1cc(C)c2c(O)cccc2n1,75,1,57*[inhibitor],-7,115,16,100
Cc1ccc(S(=O)(=O)C2(C(=O)Nc3cccnc3)CC2)cc1,103,0,103,15,·,·,·
O=C(c1c[nH]c(C(=O)C(Cl)(Cl)Cl)c1)c1ccc(F)cc1Cl,-2.0*[inhibitor],0,1.0*[inhibitor],-23,104,3,107
CC(c1ccccc1)N1C(=O)NC(NC(=O)c2cccnc2)(C(F)(F)F)C1=O (stereo not drawn),0.0*[inhibitor],1,0.0*[inhibitor],-3,97,-8,96
CC(=O)/C(N=Nc1ccc(-n2ccc(C(F)(F)F)n2)cc1)=C(\C)O,101,1,105,6,·,·,·
CCNC(=O)CC1SC(=Nc2ccc(C)cc2)N(CC)C1=O (stereo not drawn),112,0,108,3,·,·,·
COc1ccc(CCN(Cc2cccs2)S(=O)(=O)c2ccc(S(=O)(=O)N(C)C3CCCCC3)cc2)cc1OC,102,0,93,5,·,·,·
CCN(CC)C(=O)CCc1nc2sc3c(c2c(=O)[nH]1)CCCC3,99,1,103,2,·,·,·
COc1ccc(CNC(=O)C(c2ccncc2)N(C(=O)Cc2cccs2)c2ccccc2)cc1 (stereo not drawn),103,·,110,0,·,·,·
Cc1cccc(S(=O)(=O)c2c(N)n(-c3ccccc3)c3nc4ccccc4nc23)c1,105,0,138*,0,97,-3,107
c1cncc(CSc2nnc3ccc(-c4cccs4)nn23)c1,100,3,99,1,·,·,·
